Measurements reported in PubChem BioAssay (NCATS).
Records with an inconclusive call do not appear. Activity calls are given as the source filed them. Unless noted, calls come from the whole dose curve.

Legend:
[1] = Primary qHTS for inhibitors of SARS-S pseudo-typed particle cell entry (AID 1479145); note: nearly all actives have a fitted effect of over 45% in size; note: potency is the fitted concentration of half-maximal effect; for activity change, negative = inhibition: series mostly up to about 57 µM; % is set by controls: 0 for no effect and ±100 for the full control effect
[2] = Primary qHTS for Huh7 cytotoxicity: counterscreen for inhibitors of MERS-S pseudotyped particle cell entry (AID 1479147)
[3] = Primary qHTS for inhibitors of MERS-S pseudo-typed particle cell entry (AID 1479149); note: nearly all actives have a fitted effect of over 60% in size; for activity change, negative = inhibition: series mostly up to about 57 µM; % is set by controls: 0 for no effect and ±100 for the full control effect
[4] = Primary qHTS for Vero E6 cytotoxicity: counterscreen for inhibitors of SARS-S pseudo-typed particle cell entry (AID 1479150)
[5] = target: Protein phosphatase 1D (Homo sapiens) (UniProt O15297); test: RapidFire Mass Spectrometry qHTS Assay for Modulators of WT P53-Induced Phosphatase 1 (WIP1) (AID 1347424; active = well fitted curve in the direction sought with a large enough effect; an effect the other way counts as inactive or inconclusive;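 note: amount of dephosphorylated VEPPL-S-QETFS peptide product formed by WIP1; series mostly up to about 63 µM; plate controls were DMSO wells for no effect and GSK830371 inhibitor control at 10 µM for full effect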)
Outline: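 RapidFire mass spectrometry measured dephosphorylated peptide after 5 min room-temperature reaction of 2 uM VEPPL-pS-QETFS with 10 nM WIP1 (50 mM Tris-HCl pH 7.5, 30 mM MgCl2, 0.1 mM EGTA, BSA), following 1 hr compound preincubation; 1 uM isotope-labelled product standard.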

[6] = Primary qHTS for inhibitors of La Crosse Virus (LACV) - induced cell death in SH-SY5Y cells (AID 1508616; active = well fitted curve in the direction sought with a large enough effect; an effect the other way counts as inactive or inconclusive;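 note: top concentration of the series differs between compounds; 0% = infected DMSO wells and 100% = uninfected DMSO wells; higher means more rescue of cells from virus-induced death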)
Outline: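 Rescue of virus-induced death was read as ATPLite luminescence after 6 days at 37C, scaled between DMSO wells with LACV and without virus. Cells were SH-SY5Y, 6000/well, infected at 0.01 MOI after compound addition.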

[7] = target: Calcium and integrin-binding protein 1 (Homo sapiens) (UniProt Q99828); test: Primary qHTS for Identification of Calcium Integrin Binding Protein 1 (CIB1) Competitor (AID 1508620; active = well fitted curve in the direction sought with a large enough effect; an effect the other way counts as inactive or inconclusive;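 note: GST tagged CIB1 binding a fluorescein labelled alphaIIb integrin peptide tracer; top concentration of the series differs between compounds; % is set by controls: 0 for no effect and ±100 for the full control effect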)
Outline: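 CIB1-GST (1 uM final) and compound incubated 15 min at room temperature before adding FITC-alphaIIb peptide tracer (100 nM final). Competition for binding read by fluorescence polarization (ex 480, em 540) after another 15 min at room temperature.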

[8] = Counterscreen qHTS for small molecule stabilizers of the endoplasmic reticulum resident proteome: GLuc-NoTag assay (AID 1508627; active = well fitted curve in the direction sought with a large enough effect; an effect the other way counts as inactive or inconclusive;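 note: SH-SY5Y cells given compound then 100 nM thapsigargin to empty ER calcium; series mostly up to about 76 µM; 0% = thapsigargin alone and -100% = DMSO vehicle control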)
Outline: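 Counterscreen line: SH-SY5Y-GLuc-NoTag cells, treated with compound 19 hr before a 4 hr, 100 nM thapsigargin calcium depletion. Secreted Gaussia luciferase in the medium was measured by luminescence after coelenterazine was added (0.07x final), with cells unlysed.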

Sequence of Protein phosphatase 1D (Homo sapiens) (O15297 whole entry, looked up): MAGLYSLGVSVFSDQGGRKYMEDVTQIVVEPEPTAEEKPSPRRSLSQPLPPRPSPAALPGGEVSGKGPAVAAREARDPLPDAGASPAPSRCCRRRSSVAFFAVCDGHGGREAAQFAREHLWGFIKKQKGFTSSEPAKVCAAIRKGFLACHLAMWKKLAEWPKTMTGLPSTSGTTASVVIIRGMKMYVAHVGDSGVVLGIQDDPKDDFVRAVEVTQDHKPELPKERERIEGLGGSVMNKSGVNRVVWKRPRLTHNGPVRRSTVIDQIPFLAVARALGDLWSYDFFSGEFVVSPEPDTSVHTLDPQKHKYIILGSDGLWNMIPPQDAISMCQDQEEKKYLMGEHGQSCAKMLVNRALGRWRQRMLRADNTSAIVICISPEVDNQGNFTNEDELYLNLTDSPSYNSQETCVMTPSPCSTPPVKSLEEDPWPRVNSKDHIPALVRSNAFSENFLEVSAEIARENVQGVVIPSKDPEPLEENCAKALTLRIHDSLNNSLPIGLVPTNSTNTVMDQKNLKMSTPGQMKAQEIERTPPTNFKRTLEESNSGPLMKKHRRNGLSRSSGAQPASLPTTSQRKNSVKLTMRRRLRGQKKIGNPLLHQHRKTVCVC
Sequence of Calcium and integrin-binding protein 1 (Homo sapiens) (Q99828 whole entry, looked up): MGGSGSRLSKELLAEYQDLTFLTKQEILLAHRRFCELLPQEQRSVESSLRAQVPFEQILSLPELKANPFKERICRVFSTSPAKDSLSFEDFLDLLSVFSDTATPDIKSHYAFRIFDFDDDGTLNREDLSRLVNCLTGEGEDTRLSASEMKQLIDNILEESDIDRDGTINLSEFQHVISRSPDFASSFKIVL

CC(C)=CCC1C(=O)N(c2ccccc2)N(c2ccccc2)C1=O
inactive: Potency [1] | Potency [2] | Potency [3] | Potency [4]

O=C(O)[C@@H](O)[C@H](O)[C@H](O)[C@@H](O)C(=O)O
inactive: Potency [1] | Potency [2] | Potency [3] | Potency [4]

CCC(C)(C)c1ccc(O)cc1
inactive: Potency [5] | outcome [6] | Potency [7]

Nc1nc(N)nc(NC2CC2)n1
inactive: Potency [5] | Potency [7]

C[C@H](N)C(=O)c1ccccc1
inactive: Potency [5] | Potency [7] | outcome [8]

O=C(O)c1cc(N=Nc2ccc(O)c(C(=O)O)c2)ccc1O
inactive: Potency [1] | Potency [2] | Potency [3] | Potency [4]

CC(=O)NCc1c(I)c(NC(C)=O)c(I)c(C(=O)O)c1I
inactive: Potency [1] | Potency [2] | Potency [3] | Potency [4]

O=c1c(C2CC(c3ccc(-c4ccc(Br)cc4)cc3)Cc3ccccc32)c(O)sc2ccccc12 (stereo not given)
inactive: Potency [2]
active: Potency [1] 25.1 µM

Nc1ccccc1C(=O)O
inactive: Potency [5] | outcome [6] | Potency [7]

COc1cccc(OC)c1C(=O)N[C@@H]1C(=O)N2[C@@H]1SC(C)(C)[C@@H]2C(=O)O
inactive: Potency [1] | Potency [2] | Potency [3] | Potency [4]

CCC1=C(C)CN(C(=O)NCCc2ccc(S(=O)(=O)NC(=O)NC3CCC(C)CC3)cc2)C1=O (stereo not given)
inactive: Potency [1] | Potency [2] | Potency [3] | Potency [4]

CCn1cc(C(=O)O)c(=O)c2cnc(N3CCCC3)nc21
inactive: activity change, negative = inhibition [1] -4.52% [at 11.4 µM] | outcome [2] inactive [at 11.4 µM] | outcome [3] inactive [at 11.4 µM] | outcome [4] inactive [at 11.4 µM]

O=C(O)CCC(=O)O
inactive: Potency [1] | Potency [2] | Potency [3] | Potency [4]

CN[C@@H]1[C@@H](O)[C@@H](O[C@@H]2[C@H](O)[C@H](O[C@H]3OC(CN)=CC[C@H]3N)[C@@H](N)C[C@H]2N)OCC1(C)O (stereo not given in full)
inactive: Potency [1] | Potency [2] | Potency [3] | Potency [4]

COc1cc(CCN)cc(OC)c1OC
inactive: Potency [5] | outcome [6] | Potency [7]

CC(C)=CCC/C(C)=C/CC/C(C)=C/CCC(=O)OC/C=C(\C)CCC=C(C)C
inactive: Potency [1] | Potency [2] | Potency [3]

Cc1cnc(NC(=O)C2=C(O)c3ccccc3S(=O)(=O)N2C)s1
inactive: Potency [1] | Potency [2] | Potency [3]

c1ccc(N2CCNCC2)cc1
inactive: Potency [5] | Potency [7]

CCC[C@@H]1C[C@@H](C(=O)N[C@@H]([C@H]2O[C@H](SC)[C@H](O)[C@@H](O)[C@H]2O)[C@@H](C)O)N(C)C1
inactive: Potency [1] | Potency [2] | Potency [3] | Potency [4]

CCCCCCC(=O)CCCCCC/C=C/C[C@@H](O)[C@H](O)[C@@](N)(CO)C(=O)O
inactive: Potency [5] | outcome [6] | Potency [7]

Cc1oc(=O)oc1COC(=O)[C@@H]1N2C(=O)[C@@H](NC(=O)[C@H](N)c3ccccc3)[C@H]2SC1(C)C
inactive: Potency [1] | Potency [2] | Potency [3] | Potency [4]

COC(=O)C(c1ccccc1)C1CCCCN1 (stereo not given)
inactive: Potency [1] | Potency [2] | Potency [3] | Potency [4]

CC(=O)OCC(=O)[C@@]1(O)[C@H](OC(C)=O)C[C@H]2[C@@H]3CCC4=CC(=O)C=C[C@]4(C)[C@@]3(F)[C@@H](O)C[C@@]21C
inactive: Potency [1] | Potency [2] | Potency [3] | Potency [4]

O=C(NCC1CCCCN1)c1cc(OCC(F)(F)F)ccc1OCC(F)(F)F (stereo not given)
inactive: Potency [1] | Potency [2] | Potency [3] | Potency [4]

CCN1CCC[C@H]1CNC(=O)c1cc(S(N)(=O)=O)ccc1OC
inactive: Potency [1] | Potency [2] | Potency [3] | Potency [4]

CC(C)(C)NC[C@H](O)COc1nsnc1N1CCOCC1
inactive: Potency [1] | Potency [2] | Potency [3] | Potency [4]

CC[C@@]1(O)C(=O)OCc2c1cc1n(c2=O)Cc2c-1nc1ccccc1c2/C=N/OC(C)(C)C
inactive: Potency [1] | Potency [2] | Potency [3]

O=C(O)CCCCC(=O)O
inactive: Potency [1] | Potency [2] | Potency [3] | Potency [4]

COc1cccc2c1C(=O)c1c(O)c3c(c(O)c1C2=O)C[C@@](O)(C(=O)CO)C[C@@H]3O[C@H]1C[C@H](N)[C@@H](O)[C@H](C)O1
active: Potency [1] 10 µM

O=C(O)CNC(=O)c1ccccc1
inactive: Potency [1] | Potency [2] | Potency [3] | Potency [4]

CN1C(C(=O)Nc2ccccn2)=C(O)c2ccccc2S1(=O)=O
inactive: Potency [1] | Potency [2] | Potency [3] | Potency [4]

CN/C(=C\[N+](=O)[O-])NCCSCc1csc(CN(C)C)n1
inactive: Potency [1] | Potency [2] | Potency [3] | Potency [4]

Cc1cccc(C)c1OCC(=O)N[C@@H](Cc1ccccc1)[C@@H](O)C[C@H](Cc1ccccc1)NC(=O)[C@H](C(C)C)N1CCCNC1=O
inactive: Potency [1] | Potency [2] | Potency [3] | Potency [4]

CC(C(=O)O)c1ccc2c(c1)[nH]c1ccc(Cl)cc12 (stereo not given)
inactive: Potency [1] | Potency [2] | Potency [3] | Potency [4]

CCC[C@@]1(CCc2ccccc2)CC(O)=C([C@H](CC)c2cccc(NS(=O)(=O)c3ccc(C(F)(F)F)cn3)c2)C(=O)O1
inactive: Potency [1] | Potency [2] | Potency [3] | Potency [4]

O=C(Oc1ccccc1)c1ccccc1O
inactive: Potency [1] | Potency [2] | Potency [3] | Potency [4]

O=C(O)COc1nn(Cc2ccccc2)c2ccccc12
inactive: Potency [1] | Potency [2] | Potency [3] | Potency [4]

O=C(O)c1ccccc1S
inactive: Potency [1] | Potency [2] | Potency [3] | Potency [4]
